Source: PubChem BioAssay (NCI)
About 83,000 compounds went through this panel and 20% of them were active in at least one assay; those are over-represented in the sample as a whole.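 Single-concentration screen, 48 h exposure, 96-well plates. Endpoint: percent growth. Below 10 = active.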 Unmarked numbers belong to inactive results. Calls of active or inactive are those of the source.

Each molecule was assayed on HL-60(TB) leukemia (assay: NCI-60 one-dose screen, 48 h (100 = growth as untreated, 0 = no growth, -100 = all killed)). Conditions: 10 µM unless noted.

| Structure (SMILES) | growth |
| --- | --- |
| Fc1cc2[nH]ncc2c2c3c(c(-c4cn[nH]c4C(F)(F)F)nc12)CCCC3 | -9.67% (active) |
| COc1cc(/C=C/c2cc(/C=C/c3ccc(O)c(OC)c3)nc(N)n2)ccc1O | 3.67% (active) |
| c1cncc(-c2nc3ccccc3[nH]2)c1 | 94.8% |
| Clc1ccc2c(Nc3ccc4oc(NCCN5CCCC5)nc4c3)ccnc2c1 | 72.3% |
| COc1ccc(/C(=C\c2ccc3c(c2)OCO3)C(=O)Nc2nc3ccccc3s2)cc1 | 101% |
| COc1ccc(C2=Nc3c(C)nn(-c4ccccc4)c3NC(c3ccc(Oc4ccnc5cc(Cl)ccc45)c(OC)c3)C2)cc1 (stereo not given) | 90.8% |
| CN1C(=O)CNC(=O)[C@H](NC(=O)c2nc3ccccc3cc2O)CSSC[C@H]1C(=O)NCCc1nc2ccccc2cc1O | -36.8% (active) |
| COC(=O)CC(=O)C(=O)OC | 100% |
| O=c1oc2c(cnc3ccccc32)cc1-c1cccs1 | 98.2% |
| COc1ccc2c(c1)OC1=C(C(=O)OC1)C2c1cc(OC)c2c(c1)OCO2 (stereo not given) | -13% (active) |
| Cc1ccc(S(=O)(=O)/C(=C\c2ccc(Cl)cc2)C(=O)c2ccccc2)cc1 | 97.1% |
| Cc1ccc(S(=O)(=O)CCCl)cc1 | 91.7% |
| O=C1CSC(c2ccc(O)cc2)N1c1nnc(Cn2cnnc2)o1 (stereo not given) | 59.1% |
| CN=C(N)N/N=C(\C)c1ccc2c(c1)Cc1cc(/C(C)=N/NC(N)=NC)ccc1-2 | -23.2% (active) |
| COc1ccc(-c2cscc2N)cc1 | 18.7% [100 µM] |
